# Pf growth 48h: inhibits P. falciparum growth in the first generation, 48 h; AID 504832; 310,000 compounds, 5.9% hits; Potency, µM (top dose mostly 28.7 µM), inactives show at the highest dose activity change, negative = inhibition, actives largely listed as inhibitors; P. falciparum luciferase growth in erythrocytes, 48 h; note: % is set by controls: 0 for no effect and ±100 for the full control effect
#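 Luciferase-expressing parasites in RBCs, 2% Hct / 0.1% parasitemia final; RPMI 1640 + 0.5% Albumax; 37 C, 5% CO2, one generation; luminescence read-out, lower signal = inhibition.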
# HCV inhibitor: blocks hepatitis C virus. Huh7.5.1 HCVcc-Cre infection, luciferase reporter, 44 h. Potency, µM (titrated, usually from 41.8 µM), inactives show at the top dose activity change, negative = inhibition, usual class: inhibitors. 340,000 compounds, 3.4% hits. AID 651820; note: % is set by controls: 0 for no effect and ±100 for the full control effect
#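 Infectious HCVcc-Cre (~0.5 moi) was added to cells just after compound, with cells seeded 4 h earlier at 1,000 per well. Luciferase activity after 44 h culture reported infection; substrate was incubated 15 min at room temperature before reading.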
# Pf growth 96h: inhibits malaria parasite growth, 96 h; P. falciparum luciferase reporter growth, 96 h; Potency, µM (titrated, usually from 28.7 µM), for inactives: top-dose activity change, negative = inhibition, usual class: inhibitors; 320,000 compounds, 6.9% hits; AID 504834; note: % is set by controls: 0 for no effect and ±100 for the full control effect
#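 Two parasite generations (96 h, 37 C, 5% CO2) of compound exposure in infected erythrocytes (0.05% parasitemia, 2% hematocrit). Luciferase-reporter P. falciparum; decreased luminescence indicates inhibited growth, aimed at apicoplast-acting delayed death.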
# AMA1-RON2 inh: disrupts binding of P. falciparum AMA1 to RON2. AlphaScreen AMA1-biotinylated RON2 peptide binding. Potency, µM (highest dose often 58.2 µM), for the others: at the top dose activity change, negative = inhibition, most hits filed as inhibitors. 360,000 compounds, 0.2% hits. AID 720542;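 note: 0% = vehicle wells and -100% = peptide control; nearly all actives have a fitted effect of over 45% in size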
#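 AMA1 (3D7) with his tag at 25 nM final met compounds first, then biotinylated RON2 peptide at 25 nM; detection used donor plus acceptor beads, 10 µg/mL apiece, read by AlphaScreen after 30 min at room temperature.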
# HCV confirm: HCV inhibition, cherry-pick confirmation; shares compounds with HCV inhibitor; HCVcc-Cre infectious virus cell assay, luciferase, inhibition; Potency, µM (highest dose often 41.8 µM), without a hit: at the top dose activity, negative = inhibition, most hits filed as inhibitors; 640 compounds, 78% hits; note: nearly all actives have a fitted effect of over 80% in size
# HCV host tox: toxic to HCV host cells, flagging false HCV inhibitors | shares compounds with HCV inhibitor | HCV host cell line cytotoxicity counterscreen | Potency, µM (titrated, usually from 41.8 µM), without a hit: top-dose activity change, negative = cytotoxicity, actives largely listed as inhibitors | 640 compounds, 22% hits;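 note: 44 h compound exposure; % is set by controls: 0 for no effect and ±100 for the full control effect; nearly all actives have a fitted effect of over 55% in size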
# Numbers without * were called inactive; ? = inconclusive; . = not tested or not shown; ! = not confirmed by another sample; [ ] = another dose, or the depositor's remark. An excerpt weighted towards active compounds, which were near 11% of everything screened. Calls come from the whole dose curve; as a rule, active = well fitted curve in the direction sought with a large enough effect; inconclusive = small, poorly fitted or top-dose-only effect, or another doubt; inactive = no such curve, though single readings can be large; an effect the other way counts as inactive or inconclusive. Potency is the fitted concentration of half-maximal effect.
SMILES,Pf growth 48h,HCV inhibitor,Pf growth 96h,AMA1-RON2 inh,HCV confirm,HCV host tox
Fc1ccc(-c2nnc3ccc(N4CCc5ccccc5C4)nn23)cc1,.,?,17.3%,-1.4%,.,.
C[C@H]1C[C@@H]2[C@H]([C@@H](O)C[C@@]3(C)[C@H]2CC[C@]3(O)C(=O)CO)[C@@]2(C)C=CC(=O)C=C12,-26.5%,5.62µM*!,?,8.0%,-4.9%,45.9%
CCN(CC)S(=O)(=O)c1cccc(C(=O)OCC(=O)c2ccc3c(c2)OCCO3)c1,10.5%,0.2%,28.2%,2.5%,.,.
Cc1ccc(-n2ncc3c(N4CCC(C(N)=O)CC4)ncnc32)c(C)c1,3.6%,14.4%,.,32.4%,.,.
COCC(=O)N(C)C[C@@H]1Oc2cc(-c3ccc(F)cc3)ccc2S(=O)(=O)N([C@H](C)CO)C[C@H]1C,.,.,.,21.4%,.,.
COc1cc(-c2nnc(-c3ccccc3)o2)cc(OC)c1OC,?,?,?,20.6%,14.1µM*,12.1%
CC1(C)Oc2ccc3ccc(=O)oc3c2-c2cn[nH]c21,?,7.08µM*,9.28µM*,12.3%,?,?
Cc1cc(C)c2nc(NNC(=O)c3ccc(S(=O)(=O)N4CCc5ccccc5C4)cc3)sc2c1,2.33µM*,4.47µM*,3.7µM*,40.9%,3.53µM*,?
COC(=O)c1ccc(CN2CCc3ccc(NC(=O)c4ccncc4)cc3C2)cc1,?,8.91µM*,-1.3%,-2.2%,14.1µM*,?
CN(CCO)c1cc(N2CCN(C(=O)c3ccco3)CC2)c2nonc2c1[N+](=O)[O-],2.8%,-6.0%,?,-0.6%,.,.
COc1cc2ccccc2cc1C(=O)Nc1ccccc1N1CCCC1,?,?,?,?,14.1µM*,-84.5%
CCOc1cc(/C=C(\C#N)C(=O)NCc2cccnc2)ccc1O,-11.5%,8.5%,-50.4%,-4.3%,.,.
O=C(c1cc(COc2ccc3ncccc3c2)on1)N1CCC[C@H]1CO,-6.2%,?,?,3.8%,7.91µM*,14.1µM*
COc1ccc(Nc2nc(N)nc(CCl)n2)cc1,-31.3%,3.98µM*,-87.3%,44.0%,6.28µM*,2.5µM*
Cc1ccc(C)c(CNc2ccc(S(=O)(=O)N3CCCCC3)cc2)c1,11.7µM*,4.47µM*,?,0.0%,25µM*,31.5µM*
CN(C(=O)Nc1ccccc1)C1CCCCC1,34.8%,-2.5%,40.1%,-1.7%,.,.
CC(C)Sc1nc2c(c(=O)[nH]c(=O)n2C)n1Cc1ccccc1,-5.2%,?,0.0%,-14.6%,-26.3%,14.0%
N#Cc1c2ccc(O)cc2n2ccccc12,-17.2%,7.08µM*,-13.8%,37.4%,22.3µM*,14.9%
O=C(CCC1CCCN(Cc2ccc3c(c2)CCO3)C1)NCc1ccc(F)c(F)c1 (stereo unspecified),?,-6.9%,-12.4%,-1.2%,.,.
Cc1cccc2nc(-c3ccco3)c(Nc3ccc4c(c3)OCCO4)n12,?,-13.3%,?,-22.9%,.,.
CCCOc1ccc(/C=N/Nc2cccc([N+](=O)[O-])c2)c(O)c1,?,?,?,15.0%,28µM*,-30.3%
O=C(COC(=O)CNC(=O)c1ccc(Br)o1)Nc1ccccc1OC(F)F,-10.1%,9.6%,28.3%,-2.5%,.,.
CCOc1ccc(CCNC(=O)c2cc([N+](=O)[O-])ccc2N2CCOCC2)cc1OCC,?,?,?,5.0%,.,.
Cc1cccc(N2C(=O)/C(=C/c3cccnc3)SC2=S)c1,0.0%,-1.5%,19.9%,31.9%,.,.
COC(=O)C1=C(c2ccc3ccccc3c2)C[C@@H]2CC[C@H]1N2C(=O)N1CCCCC1,?,7.94µM*,?,-1.8%,11.2µM*,11.2µM*
SMILES,Pf growth 48h,HCV inhibitor,Pf growth 96h,AMA1-RON2 inh,HCV confirm,HCV host tox
O=C(/C=C/c1ccco1)Nc1ccc(-c2nc3ccccc3[nH]2)cc1,4.15µM*,2.82µM*,11.7µM*,-2.4%,6.28µM*,?
COCCn1c(CN2CCN(c3cccc(Cl)c3)CC2)nc2c1c(=O)n(C)c(=O)n2C,.,?,?,-8.7%,.,.
O=c1c2ccccc2nc2n1CCN2Cc1ccc(Cl)cc1,2.08µM*,?,2.33µM*,-2.8%,6.28µM*,?
Cc1ccc2c(c1)-c1cc(C)ccc1C2=O,.,?,.,3.6%,22.3µM*,10.0%
CN1CCN(CC(O)Cn2c3ccccc3c3ccccc32)CC1 (stereo unspecified),?,?,-2.1%,-1.5%,.,.
CCOc1ccc(N(CC(=O)NCCc2ccc(C)cc2)S(=O)(=O)c2c(C)noc2C)cc1,?,-17.1%,?,-3.5%,.,.
CCCCNC(=O)c1ccc(NS(=O)(=O)c2ccc3[nH]c(=O)[nH]c3c2)cc1,-9.8%,16.1%,?,-19.9%,.,.
S=C(NCc1ccccc1)Nc1cccc2cnccc12,21.5%,2µM*,6.8%,-1.5%,7.05µM*,9.95µM*
COc1ccc(NC(=O)C[C@H]2C(=O)N(c3ccc(Br)cc3)C[C@@H]2CSC)cc1,.,.,.,0.5%,.,.
CC(=O)Nc1cc(-c2cccc(N)c2)cn2c(-c3ccc(C(C)=O)cc3)cnc12,.,.,.,-24.9%,.,.
COc1ccc(C(O)c2nc(-c3cccc(O)c3)cs2)cc1 (stereo unspecified),.,.,.,-4.0%,.,.
COC(=O)c1cc(C(=O)OCC(=O)c2ccc[nH]2)cc([N+](=O)[O-])c1,10.2%,?,-1.5%,0.0%,.,.
CCN1CCN(c2nc(-c3ccccn3)nc3ccccc23)CC1,?,-24.2%,?,18.6%,.,.
CC(C)Sc1nc(N2CCOCC2)c2c3c(sc2n1)COC(C)(C)C3,?,?,?,-6.6%,.,.
COc1ccc(C(=O)NC2CCCc3c2cnn3-c2ccccc2F)cc1OC (stereo unspecified),2.0%,4.47µM*,?,?,7.05µM*,?
O=C(Nc1ccc(-c2noc(COc3ccccc3Cl)n2)cc1)c1ccco1,?,?,223.2%,-10.6%,7.05µM*,-26.7%
Cc1cc(C(=O)N/N=C/c2ccc(O)c(O)c2O)c(C)n1-c1ccccc1,11.7µM*,5.62µM*,1.3%,27.4%,12.5µM*,?
CCOc1ccccc1NC(=O)NC1CCCc2ccccc21 (stereo unspecified),-10.0%,?,-2.5%,3.5%,7.91µM*,30.6%
CC(=NNC(=S)N1CCN(C2CCCCCC2)CC1)c1ccccn1,.,0.891µM*,.,14.1µM*,0.112µM*,?
CCN1CCN(c2cc(C)c3cc(NC(=O)c4cc(OC)cc(OC)c4)ccc3n2)CC1,?,2.24µM*,?,8.7%,25µM*,22.3µM*
O=C(NC1c2ccccc2-c2ccccc21)c1ccco1,?,?,?,-4.2%,7.91µM*,-93.3%

# Bioassay records (PubChem)
